Laboratory results from the supplement of paper PMC10646978.
± gives the standard deviation.

Tests used:
Conditions in all cases: modulator concentration 10 µM
[1] = tested on: RAW-Dual (murine macrophage reporter line); experiment: NF-kB reporter (SEAP) activity fold change vs agonist alone; higher = enhanced NF-kB activity
Method in brief: (§1)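 Overnight stimulation with a PRR agonist followed pre-incubation for 1 hour at 37 °C with compound at 10 μM final. This was done in RAW-Dual murine macrophage reporter cells seeded at 50 000 per well in 384-well plates. NF-κB (SEAP, QUANTI-Blue absorbance at 620 nm) and IRF (Lucia luciferase, QUANTI-Luc luminescence) were read from the supernatant. Each reporter's fold change relative to the mean agonist-only control on the same plate was averaged over replicate plates.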

[2] = tested on: RAW-Dual (murine macrophage reporter line); experiment: IRF reporter (Lucia luciferase) activity fold change vs agonist alone; higher = enhanced IRF activity
Method in brief: as §1

[3] = tested on: RAW-Dual (murine macrophage reporter line); experiment: viability score (confluency relative to resting cells, overnight) (fraction); higher = more viable, active = viable (0.7 or more)
Method in brief: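 Compound was added at a final 10 μM to RAW-Dual macrophages in 384-well plates and left overnight. Confluency was imaged with IncuCyte, and two masks were generated in IncuCyte software over all imaged wells. Each viability score is confluency relative to resting cells, and a compound met the cutoff only when both masks were above 70% of resting cells.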

[4] = agonist: CpG ODN 1826 0.5 ug/mL

| SMILES | NF-kB reporter [1, 4] | NF-kB reporter ([1]; agonist: LPS 0.1 ug/mL) | NF-kB reporter ([1]; agonist: MPLA […]) | IRF reporter ([2]; agonist: 3'3'-cGAMP 10 ug/mL) | IRF reporter ([2]; agonist: LPS 0.1 ug/mL) | IRF reporter ([2]; agonist: MPLA […]) | viability score [3] |
| --- | --- | --- | --- | --- | --- | --- | --- |
| COc1ccc(C(=O)NCCOc2cc(C)cc(C)c2)cc1OC | 1.48 ± 0.12 | 1 ± 0.056 | 0.827 ± 0.062 | 1.02 ± 0.045 | 1.42 ± 0.19 | 1.03 ± 0.21 | 1.01 (active) |
| COC(=O)CNC(c1ccccc1)c1cc(Br)ccc1NC(=O)c1ccccc1Br (configuration not stated) | 0.826 ± 0.07 | 0.777 ± 0.041 | 1.52 ± 0.053 | 0.632 ± 0.035 | 1.1 ± 0.14 | 1.52 ± 0.22 | 0.988 (active) |
| CCC(O)=C(C#N)c1nc2ccccc2n1C | 1.12 ± 0.12 | 0.938 ± 0.061 | 1.18 ± 0.064 | 0.792 ± 0.033 | 1.02 ± 0.07 | 1.37 ± 0.15 | 0.995 (active) |
| O=C(Nc1ccc(S(=O)(=O)N2CCOCC2)cc1)c1ccc(Br)s1 | 1.14 ± 0.13 | 1.02 ± 0.092 | 1.01 ± 0.029 | 0.521 ± 0.021 | 1.05 ± 0.065 | 1.12 ± 0.12 | 0.995 (active) |
| O=C(CCCN1CC=C(n2c(=O)[nH]c3ccccc32)CC1)c1ccc(F)cc1 | 0.788 ± 0.06 | 0.828 ± 0.078 | 0.71 ± 0.069 | 0.975 ± 0.052 | 0.932 ± 0.15 | 1.21 ± 0.2 | 0.276 (inactive) |
| Cc1ccc(CCC(=O)N2CC(N3C(=O)C4CC=CCC4C3=O)C2)cc1F (configuration not stated) | 0.728 ± 0.26 | 1.1 ± 0.1 | 1 ± 0.044 | 0.741 ± 0.037 | 1.05 ± 0.12 | 0.87 ± 0.092 | 1 (active) |
| FC(F)(F)c1ccc(CNc2ccc(Cc3c[nH]c4ncc(Cl)cc34)cn2)cn1 | 0.154 ± 0.011 | 0.281 ± 0.028 | 0.378 ± 0.02 | 0.0391 ± 0.0019 | 0.335 ± 0.13 | 0.202 ± 0.083 | 0.978 (active) |
| CC(=O)Nc1ccc(O)cc1 [Prestw-868] | 0.876 ± 0.28 | 1.04 ± 0.081 | 0.965 ± 0.082 | 0.972 ± 0.056 | 0.938 ± 0.19 | 1.03 ± 0.14 | 0.998 (active) |
| O=C(NCCCn1ccc2cccnc21)c1ccccc1C(F)(F)F | 0.946 ± 0.091 | 1.1 ± 0.092 | 1.03 ± 0.18 | 1.06 ± 0.056 | 1.16 ± 0.1 | 1.45 ± 0.15 | 0.978 (active) |
| Ic1ccc(N=Cc2ccc(C=Nc3ccc(I)cc3)cc2)cc1 | 1.03 ± 0.081 | 0.868 ± 0.083 | 0.997 ± 0.097 | 0.954 ± 0.038 | 1.24 ± 0.19 | 1.44 ± 0.23 | 1.02 (active) |
| CN1C(=O)OC(C)(C)C1=O | 1.01 ± 0.12 | 1.09 ± 0.075 | 1.05 ± 0.03 | 1.04 ± 0.17 | 1.01 ± 0.14 | 0.957 ± 0.22 | 1 (active) |
| CN(C)c1nc(CNC(=O)CSc2nc3ccccc3o2)nc(N(C)C)n1 | 1.01 ± 0.07 | 1.13 ± 0.12 | 1.01 ± 0.067 | 0.959 ± 0.048 | 1.05 ± 0.063 | 1 ± 0.078 | 0.979 (active) |
| O=C1C(=CNCCN2CCOCC2)C(C(F)(F)F)=NN1c1nc2ccccc2s1 | 0.967 ± 0.079 | 1.01 ± 0.056 | 0.863 ± 0.06 | 0.947 ± 0.044 | 1.32 ± 0.17 | 0.98 ± 0.065 | 1.01 (active) |
| O=S(=O)(Cc1ccccc1)c1nc2ccccc2n1Cc1ccc(Cl)cc1 | 0.661 ± 0.045 | 1.1 ± 0.071 | 0.978 ± 0.057 | 1.32 ± 0.059 | 1.35 ± 0.092 | 1.36 ± 0.19 | 0.965 (active) |
| C#CCN[C@@H]1CCc2ccccc21 [Prestw-1734] | 1.05 ± 0.06 | 0.933 ± 0.11 | 0.978 ± 0.026 | 0.977 ± 0.037 | 0.957 ± 0.054 | 0.973 ± 0.1 | 0.996 (active) |
| O=C(CCc1ccc(F)c(Cl)c1)NCCn1nccn1 | 1.06 ± 0.052 | 1.06 ± 0.11 | 0.972 ± 0.056 | 1 ± 0.068 | 1.21 ± 0.076 | 1.06 ± 0.087 | 0.992 (active) |
| O=c1c(O)c(-c2ccc(O)c(O)c2)oc2cc(O)cc(O)c12 | 1.06 ± 0.26 | 1.04 ± 0.093 | 1.47 ± 0.12 | 0.356 ± 0.021 | 1.08 ± 0.23 | 1.12 ± 0.14 | 0.982 (active) |
| CCS(=O)(=O)c1ccc(-c2cccc(NC(=O)CC3CCCC3)c2)nn1 | 1.19 ± 0.099 | 0.932 ± 0.073 | 1.01 ± 0.029 | 0.905 ± 0.033 | 0.973 ± 0.056 | 0.926 ± 0.13 | 0.999 (active) |
| NS(=O)(=O)c1ccc2c(c1)C1C=CCC1C(C(=O)O)N2 (configuration not stated) | 0.586 ± 0.049 | 0.992 ± 0.15 | 1.01 ± 0.075 | 0.8 ± 0.043 | 0.931 ± 0.055 | 1.01 ± 0.089 | 0.997 (active) |
| CCOC(=O)[C@H](CCc1ccccc1)N[C@H]1CCc2ccccc2N(CC(=O)O)C1=O [Prestw-1129] | 1.13 ± 0.097 | 0.978 ± 0.079 | 0.941 ± 0.06 | 1.02 ± 0.045 | 1 ± 0.047 | 0.879 ± 0.087 | 0.994 (active) |
| C=CCc1ccc(OCCCOc2ccccc2C(C)=O)c(OC)c1 | 1.02 ± 0.072 | 1.08 ± 0.082 | 1.19 ± 0.049 | 0.66 ± 0.026 | 0.863 ± 0.052 | 1.07 ± 0.12 | 0.99 (active) |
| COC(=O)C1=CN(CC2CCCO2)C=C(C(=O)OC)C1c1ccc(F)cc1 (configuration not stated) | 1.06 ± 0.065 | 0.875 ± 0.069 | 1.22 ± 0.063 | 0.886 ± 0.062 | 0.95 ± 0.046 | 0.961 ± 0.13 | 0.996 (active) |
| CCOc1ccc(C=Nc2cccc3ncccc23)cc1 | 0.971 ± 0.084 | 1.02 ± 0.067 | 0.958 ± 0.077 | 0.424 ± 0.019 | 1.15 ± 0.11 | 0.979 ± 0.095 | 1 (active) |
| Cc1cc(OC2CN(C(=O)Cn3nnc4ccccc43)C2)cc(=O)n1C1CC1 | 1.14 ± 0.08 | 1.05 ± 0.11 | 1.02 ± 0.044 | 0.97 ± 0.044 | 0.99 ± 0.07 | 0.973 ± 0.15 | 0.997 (active) |
| COc1c(C)cnc(Cn2cccc(-c3nc(C)no3)c2=O)c1C | 0.826 ± 0.2 | 0.937 ± 0.092 | 0.967 ± 0.061 | 0.95 ± 0.033 | 0.995 ± 0.18 | 1.1 ± 0.22 | 0.997 (active) |
| Cc1cc(OC2CN(C(=O)Cn3cnc4ccccc43)C2)cc(=O)n1C1CC1 | 1.16 ± 0.11 | 1.09 ± 0.099 | 0.97 ± 0.026 | 1 ± 0.04 | 1.06 ± 0.06 | 0.955 ± 0.092 | 0.997 (active) |
